Hits are enriched below; roughly 4.3% of the tested compounds scored in any of these assays.
Giardia killer: Giardia lamblia killing. Giardia lamblia trophozoite viability. activity change, % at 7.66 µM, hits read low. 0.15% of 340,000 active. AID 540267; in the data active means activity change below about -80%; inconclusive means between about -30% and that limit;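 further: parasites exposed to compound for two days anaerobically before the ATP read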
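Anaerobic 48 hrs incubation at 37 deg C of 100 trophozoites/well with test compounds; ATPLite 1-Step luminescence, 15-30 min RT, reports cellular ATP as viability.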
MCF10A rerep: DNA re-replication induction in MCF 10a cells; MCF 10A DNA re-replication, Hoechst nuclear intensity, 48 h; Potency, µM (top dose mostly 46.1 µM), hits mostly activators; 2.9% of 350,000 active; further: nearly all actives have a fitted effect of over 50% in size
SW480 rerep: DNA re-replication induction in SW480 cells; 1.8% of 340,000 active; Potency, µM (series often up to 46.1 µM), most hits filed as activators; AID 624297; SW480 DNA re-replication, Hoechst DNA content imaging, 48 h; further: nearly all actives have a fitted effect of over 55% in size
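Cells (250 per well) received 23 nL compound or DMSO by pin tool and were kept 48 hr at 37 C, 5% CO2. Nuclei were then stained with Hoechst for 40 min and scanned for DNA content.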
uPA generation: cell surface uPA generation inhibition; Potency, µM (series often up to 38.3 µM), usual class: inhibitors; AID 540303; 0.31% of 330,000 active; cell surface uPA generation assay, qHTS; active means well fitted inhibition curve with a large enough effect; inconclusive means small, poorly fitted or top-dose-only effect; inactive means no such curve, though single readings can be large or run the other way; tested in mouse RAW 264.7 cells; further: nearly all actives have a fitted effect of over 55% in size
Numbers stand for hits; – = inactive; ? = inconclusive; · = no result shown; [ ] = another dose, or the depositor's remark. Unless noted, the call rests on the fitted dose curve; in most records, active means well fitted activation curve with a large enough effect; inconclusive means small, poorly fitted or top-dose-only effect; inactive means no such curve, though single readings can be large or run the other way.

SMILES	Giardia killer	MCF10A rerep	SW480 rerep	uPA generation
O=P(O)(O)COc1ccccc1O	–	?	4.6µM	–
Cc1ccc(N2CCN(C(=O)c3cn(CC4CCCCC4)nn3)C(C)C2)cc1 (configuration not stated)	–	21µM	–	–
O=c1[nH]c(=S)n(-c2cccc(Cl)c2)c(O)c1/C=N/N1CCOCC1	–	–	–	–
Oc1ccc(Cl)cc1Cc1cc(Cl)ccc1O	–	5.2µM	?	–
Nc1cccc(-c2nc3ccc(C(=O)c4ccccc4)cc3[nH]2)c1	–	?	18µM	2µM
CCC1(c2ccccc2)C(=O)NC(=O)N(C(=O)c2ccccc2)C1=O (configuration not stated)	·	–	–	·
C[N+]1([O-])[C@@H]2CC(OC(=O)[C@@H](CO)c3ccccc3)C[C@@H]1[C@H]1O[C@H]12 (some centres not stated)	·	–	–	·
COc1cc2c(c(OC)c1OC)-c1ccc(O)c(=O)cc1[C@@H](N)CC2	–	–	–	–
Cc1ccc(S(=O)(=O)Nc2ccc3ncccc3c2[N+](=O)[O-])cc1	–	?	?	–
FC(F)(F)c1ccccc1CNCCc1c[nH]c2ccccc12	–	10µM	?	–
COCCCNC(=O)c1c(NC(=O)c2ccccc2)n(Cc2ccccc2)c2nc3ccccc3nc12	–	?	1.3µM	–
OC12ONC(c3ccccn3)C1N1CCC2CC1 (configuration not stated)	–	7.3µM	16µM	–
COc1ccc2c3c1O[C@H]1[C@@H](O)C=C[C@H]4C(C2)NCCC341 (some centres not stated)	·	–	–	·
COc1ccc(CN(C)S(=O)(=O)c2nnc(NC(=O)c3ccccc3Br)s2)cc1	–	?	?	–
CC(C)c1ccc(N2C(=O)NC(=O)/C(=C\C=C\c3ccco3)C2=O)cc1	–	3.66µM	20.6µM	–
COCCOC(=O)c1c(N)n(Cc2ccccc2)c2nc3ccccc3nc12	–	–	–	–
O=C1CN=C(c2cccs2)c2c(sc3c2CCCC3)N1	–	13µM	21µM	·
O=C(N[C@H]1C/C=C\C[C@H](CC(=O)N(CCO)Cc2ccccc2)C(=O)NC[C@H](c2ccccc2)OC1=O)OCC1c2ccccc2-c2ccccc21	–	–	–	–
CC(=O)OCC(=O)[C@@H]1CC[C@H]2[C@H]3CC[C@H]4C[C@@H](O)CC[C@]4(C)[C@@H]3C(=O)C[C@@]12C	·	–	–	·
CC(=O)Oc1ccc2c3c1OC1[C@@H](OC(C)=O)C=C[C@H]4[C@H](C2)N(C)CC[C@]314 (some centres not stated)	·	–	–	·
O=S(=O)(CCN1CCN(c2ccccn2)CC1)c1ccc(Cl)cc1Cl	–	?	–	–
C=C1C(=O)O[C@@H]2C[C@@H](C)[C@@H]3C=CC(=O)[C@@]3(C)[C@@H](O)[C@H]12	–	0.92µM	?	–
CCOC(=O)C1=C(NC(=S)NC(=O)c2ccccc2)c2ccccc2CC12CCCC2	–	12µM	?	–
CCN(CC)Cc1cc(Nc2ccnc3cc(Cl)ccc23)ccc1O	–	?	–	?
CN1CC=C(c2c[nH]c3ccccc23)CC1	–	–	–	–
SMILES	Giardia killer	MCF10A rerep	SW480 rerep	uPA generation
COC(=O)C1=C(c2ccc(F)cc2OCc2ccccc2)C[C@@H]2CC[C@H]1N2C(=O)NCc1cccc(C(F)(F)F)c1	–	3.3µM	–	?
CCOc1ccc(NC(=O)C2C(C(=O)O)C3(Cl)C(Cl)=C(Cl)C2(Cl)C3(Cl)Cl)cc1 (configuration not stated)	–	?	–	–
CN(Cc1ccc(OC(F)F)cc1)C(=O)c1ccccc1Sc1ccccc1C#N	–	?	–	–
CC(=O)C1C(N2CC2)CC2C3CC=C4CC(O)CCC4(C)C3CCC21C (configuration not stated)	–	4.61µM	23.1µM	–
Cc1ccc(/C=C2\C(=O)NC(=S)N(c3ccc(F)cc3)C2=O)s1	–	?	–	–
NP(=O)(Oc1ccccc1Cl)Oc1ccccc1Cl	–	0.651µM	–	–
Fc1ccccc1CNCCc1c[nH]c2ccccc12	–	–	?	–
C=C(C=O)CC1CC(O)[C@]2(C)OC3CC4OC5C[C@]6(C)O[C@]7(C)CCC8OC9C[C@]%10(C)OC%11C(C)=CC(=O)OC%11CC%10OC9C[C@@H](C)C8OC7CC6O[C@]5(C)CC5OC5C4OC3CC2O1 (some centres not stated)	–	4.6µM	5.8µM	·
CN(CCS(=O)(=O)c1ccc(Cl)cc1)Cc1cccnc1	–	20.6µM	?	–
O=C1CN=C(c2ccccc2)c2c(sc3c2CCCC3)N1	–	?	–	4.5µM
O=C1c2ccccc2C(=O)c2ccccc21	·	–	–	·
c1cc2c(c(NC3=NCCN3)c1)CCCC2	·	–	–	·
CCN(CC)c1ccc2c(cc1=O)[C@@H](NC)CCc1cc(OC)c(OC)c(OC)c1-2	–	1.3µM	1µM	–
CCCCCc1cc(O)c2c(c1)OC(C)(C)C1CC=C(C)CC21 (configuration not stated)	·	7.5µM	?	·
CC(C)(C)c1csc(NC(=O)Nc2ccccc2)n1	–	?	–	–
C#CCOCCOCCOCCNc1nc(N2CCN(C(=O)CCCCCCCCCCNC(=O)[C@H](CCCCN)n3cc(C[C@@H](C)CC)nn3)CC2)nc(N2CCN(C(=O)CCCCCCCCCCNC(=O)[C@H](CCCN=C(N)N)n3cc(C[C@@H](C)CC)nn3)CC2)n1	–	16µM	–[9.22 µM]	?
Oc1c(Cl)c(Cl)c(Cl)c(Cl)c1Cl	–	8.2µM	–	–
Cc1sc2ncnc(N3CCC(C(=O)Nc4ccc(C#N)c(Cl)c4)CC3)c2c1C	–	13µM	–	–
N#CC(C#N)=NNc1ccc(-n2ccc(C(F)(F)F)n2)cc1	–	?	?	–
C#CCOCCOCCOCCNc1nc(N2CCN(C(=O)CCCCCCCCCCNC(=O)[C@@H](CCC(=O)O)n3cc(CCCCCN)nn3)CC2)nc(N2CCN(C(=O)CCCCCCCCCCNC(=O)[C@H](CCCCN)n3cc(C[C@@H](C)CC)nn3)CC2)n1	–	?	–	?
CC(C)Oc1ccc(C(=O)Nc2ccc(Cl)c(S(=O)(=O)Nc3ccc(Cl)cc3)c2)cc1	–	?	?	?
COC(=O)C1=C(c2ccc(F)cc2OCc2ccccc2)C[C@@H]2CC[C@H]1N2C(=O)NCCN1CCOCC1	–	0.58µM	?	–
COc1cc2nc(CN3CC=C(c4ccccc4)CC3)[nH]c(=O)c2cc1OC	–	2.9µM	?	–
Cc1cc(=O)oc2c1c(C)nn2-c1nn[nH]n1	–	?	?	–
Cc1nn(-c2ccccc2)c2c1CC1(C(=O)N(C)C(=O)N(C)C1=O)C1CCCCN21 (configuration not stated)	–	–	–[9.22 µM]	–
C[C@H]1COC(=O)[C@@H](Cc2ccc(F)cc2)CC/C=C/C[C@@H](CC(=O)N(CCO)Cc2ccccc2)C(=O)N1	–	–	–	–
CC(=O)O[C@@]12CO[C@@H]1C[C@H](O)[C@@]1(C)C(=O)[C@H](O)C3=C(C)[C@@H](O)C[C@@](O)([C@@H](OC(=O)c4ccccc4)C12)C3(C)C (some centres not stated)	–	?	?	–
COC(=O)C1=C(c2ccc3ccccc3c2)C[C@@H]2CC[C@H]1N2C(=O)NCc1ccc(C(F)(F)F)cc1	–	?	–	11µM
CC(C)(C)c1cc([N+](=O)[O-])cc(C(C)(C)C)c1O	–	–	–	7.9µM
